High-throughput results deposited in PubChem by several laboratories.
This is a sample that favours compounds with a hit; in the whole collection about 2.9% have one here.
HSF1 inhib – HSF1 inhibition | NIH3T3-HGL HSE-luciferase, MG132-induced, luminescence 8 h; stronger effect = lower value | activity change, negative = inhibition, % at 7.5 µM (by protocol) | AID 2098 | 300,000 compounds, 0.77% hits;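 active means more than half of replicate wells show activity change below -50%, luminescence cut by over half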;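 further: luciferase reports HSF-1 transcriptional activity via heat shock element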
HSF-1 act – increases HSF-1 driven luciferase reporter signal; 300,000 compounds, 1.7% hits; activation, % at 9 µM; NIH3T3-HGL HSF-1 luciferase reporter, MG132, 8 h; 100% = twice DMSO control signal;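 active means mean replicate activation of at least 50% with a set share of replicates each reaching 50%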
S1P4 ag – activates the human S1P4 receptor; O95977; S1P4-expressing cell line, agonist reporter assay; activation, % at 4.98 µM; 220,000 compounds, 0.35% hits; AID 1509; in the data active means activation above about 11%
Target sequence (O95977 whole entry, looked up): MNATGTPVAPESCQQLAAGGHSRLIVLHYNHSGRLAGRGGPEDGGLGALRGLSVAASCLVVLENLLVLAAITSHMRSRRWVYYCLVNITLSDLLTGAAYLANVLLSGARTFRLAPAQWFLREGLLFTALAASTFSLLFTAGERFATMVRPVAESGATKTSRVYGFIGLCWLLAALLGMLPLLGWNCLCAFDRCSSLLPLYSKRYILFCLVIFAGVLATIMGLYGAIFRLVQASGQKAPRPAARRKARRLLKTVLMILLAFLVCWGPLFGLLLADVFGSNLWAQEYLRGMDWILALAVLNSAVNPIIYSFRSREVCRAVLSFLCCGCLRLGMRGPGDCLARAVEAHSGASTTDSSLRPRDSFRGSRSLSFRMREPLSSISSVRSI
S1P4 antagonist – antagonists of human S1P4 receptor | inhibition, % at 4.98 µM | 220,000 compounds, 0.26% hits | S1P4-expressing cells, antagonist mode, reporter read-out | O95977; in the data active means inhibition above about 29%
Hsp70 activator – Hsp70 transcriptional activation, primary screen. HeLa Hsp70 promoter luciferase reporter, luminescence; scaled: vehicle 0, proteasome-inhibitor control 100%. activation, % at 10 µM. 200,000 compounds, 0.04% hits. AID 1203;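 active means activation above the mean across all tested compounds plus 3 SD, cutoff set per campaign, cut at about 5.5% in these data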
S1P3 antag – S1P3 (human) receptor antagonism; CHO S1P3 NFAT-BLA reporter, FRET fluorescence, antagonist mode; inhibition, % at 4.98 µM; 170,000 compounds, 0.27% hits; AID 485;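 active means inhibition above the plate cutoff, the mean inhibition of test wells on that plate plus 3 SD, cut at about 28% in these data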;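 further: cells challenged with S1P at its EC80 of 0.8 µM; blue over green emission ratio from cleaved BLA substrate after 4 h stimulation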
Target sequence (Q99500 whole entry, looked up): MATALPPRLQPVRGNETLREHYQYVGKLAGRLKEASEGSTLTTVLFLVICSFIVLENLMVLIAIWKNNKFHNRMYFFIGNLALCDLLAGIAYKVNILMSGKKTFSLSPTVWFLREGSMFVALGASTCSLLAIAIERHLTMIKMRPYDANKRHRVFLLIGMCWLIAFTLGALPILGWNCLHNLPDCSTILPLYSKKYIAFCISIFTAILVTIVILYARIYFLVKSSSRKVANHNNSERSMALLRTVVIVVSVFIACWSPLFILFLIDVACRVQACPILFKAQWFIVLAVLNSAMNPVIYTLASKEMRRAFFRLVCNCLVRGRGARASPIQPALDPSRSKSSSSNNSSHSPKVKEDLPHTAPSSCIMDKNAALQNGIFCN
Large screens that a line does not name were inactive.

O=C(O)COn1c(-c2ccccc2)nc2ccc([N+](=O)[O-])cc21	HSF-1 act 82
CCCN(Cc1nnc(-c2ccccc2Cl)o1)C(=O)c1cccc(S(=O)(=O)N2CCOCC2)c1	none (no result: S1P4 ag, S1P4 antagonist, Hsp70 activator, S1P3 antag)
Cn1c(Cn2c(=O)sc3ccccc32)nnc1SCC(=O)Nc1ccccc1F	S1P3 antag 99.1
CCC(C)C(=O)Nc1nnc(CCc2ccccc2)s1 (stereo unspecified)	none (no result: S1P4 ag, S1P4 antagonist, Hsp70 activator, S1P3 antag)
CCOC(=O)C1CCN(C(=O)CCS(=O)(=O)c2ccc3c(c2)CC(C)N3C(=O)CC)CC1 (stereo unspecified)	HSF1 inhib -61.8
Cc1cc(NN)nc(Cc2ccccc2)n1	none (no result: S1P4 ag, S1P4 antagonist, Hsp70 activator, S1P3 antag)
CC(/C=N/NC(=O)c1cccs1)=C\c1ccccc1	none
Cc1cccc2sc(N(CCN(C)C)C(=O)/C=C/c3cccs3)nc12	HSF-1 act 78
O=C(CCc1nc(-c2ccccc2Cl)no1)NCc1ccco1	none
COc1ccc(NC(=O)/C(C#N)=C\C=C\c2ccco2)cc1	none
O=C(Cc1cccs1)N/N=C/C(Br)=C/c1ccccc1	HSF-1 act 106 (no result: S1P3 antag)
CC(CN1CCOCC1)OC(=O)C(c1ccccc1)c1ccccc1 (stereo unspecified)	HSF1 inhib -63 (no result: S1P3 antag)
Cc1ccc(-n2nc(C)c3c(C)cc(=O)[nH]c32)cc1	none (no result: S1P3 antag)
COc1cc2c(cc1OC)-c1cc(Nc3ccc4c(c3)OCCO4)nc(=O)n1CC2	HSF1 inhib -72
Cc1cccc(-n2ncc3c(N(C)Cc4ccccc4)ncnc32)c1	HSF-1 act 60.8 (no result: S1P4 ag, S1P4 antagonist, Hsp70 activator)
CCc1ccc(NC(=O)C/C(C)=N/NC(=O)COc2ccc(C)cc2Br)cc1	HSF-1 act 58.6 (no result: S1P4 ag, S1P4 antagonist, Hsp70 activator, S1P3 antag)
CCCOc1ccc(OCCSc2ncccn2)cc1	HSF-1 act 72.4
Cc1ccc(/C=C2\SC(=S)N(CC(=O)Nc3cccnc3)C2=O)cc1	none
O=C(COC(=O)c1cccs1)c1ccc2c(c1)OCCO2	HSF1 inhib -52 (no result: S1P3 antag)
COc1ccc(OC)c(/C=N/N(CCC#N)C2=NS(=O)(=O)c3ccccc32)c1	none (no result: S1P4 ag, S1P4 antagonist, Hsp70 activator, S1P3 antag)
O=C(NCCS(=O)(=O)N1CCN(c2cccc(Cl)c2)CC1)c1cc(=O)c2ccccc2o1	none (no result: S1P4 ag, S1P4 antagonist, Hsp70 activator, S1P3 antag)
CCCC(C(=O)NC(C)(C)C)N(C(=O)c1snc(C(N)=O)c1N)c1ccc2c(c1)OCCO2 (stereo unspecified)	HSF1 inhib -73.9
O=C(COC(=O)c1cc(Cl)ccc1Cl)Nc1ccc2[nH]c(=O)[nH]c2c1	none (no result: S1P4 ag, S1P4 antagonist, Hsp70 activator, S1P3 antag)
Cc1cccc(C(=O)OC(C)CN2C(C)CCCC2C)c1 (stereo unspecified)	none (no result: S1P4 ag, S1P4 antagonist, Hsp70 activator, S1P3 antag)
CCc1ccc2oc(-c3ccc(OC)cc3)cc(=Nc3cccc(C(=O)O)c3)c2c1	none
O=C(O)c1cc(NC(=O)c2cccc(C(=O)Nc3cc(C(=O)O)cc(C(=O)O)c3)c2)cc(C(=O)O)c1	none (no result: S1P4 ag, S1P4 antagonist, Hsp70 activator, S1P3 antag)
CCn1c(C)cc(/C=C2\NC(=O)N(CC(=O)Nc3cccc(C)c3)C2=O)c1C	none (no result: S1P3 antag)
CCOc1cc(/C=C2/COc3ccccc3C2=O)ccc1OCC(=O)N(C)C	S1P4 antagonist 37 (no result: HSF1 inhib, HSF-1 act)
OCC[C@@H]1C[C@@H](O)[C@H](O)[C@]2(OCCc3ccccc32)O1	none (no result: S1P4 ag, S1P4 antagonist, Hsp70 activator, S1P3 antag)
CC(=O)Oc1ccc(/C(C)=N/N2CCN(Cc3ccc(C)cc3)CC2)cc1	none (no result: S1P4 ag, S1P4 antagonist, Hsp70 activator, S1P3 antag)
Nc1nc2c(-c3ccc(Br)cc3)nnn2c2ccccc12	HSF-1 act 55.5 (no result: S1P4 ag, S1P4 antagonist, Hsp70 activator, S1P3 antag)
C=CC[C@@H]1Cc2c(Br)ccc(Br)c2[C@@H](CC=C)N1	HSF-1 act 61
O=[N+]([O-])c1ccc(S(=O)(=O)Nc2nnc(C(F)(F)F)s2)cc1	none (no result: S1P4 ag, S1P4 antagonist, Hsp70 activator, S1P3 antag)
Cc1cccc(N(C(=O)c2ccc(CN3CCOCC3)o2)C(C(=O)NC(C)(C)C)c2ccc(F)cc2)c1 (stereo unspecified)	HSF-1 act 64 (no result: S1P3 antag)
CN(Cc1ccccc1)c1ccc(N2C(=O)CCCC2=O)cc1[N+](=O)[O-]	none
O=[N+]([O-])c1ccc(N2CCCCCC2)c([N+](=O)[O-])c1	HSF-1 act 77 (no result: S1P3 antag)
COc1ccc(CCNc2oc(COc3ccc(Br)cc3)nc2C#N)cc1OC	HSF-1 act 55.8 (no result: S1P3 antag)
Cc1ccc(S(=O)(=O)N[C@@H](Cc2ccccc2)C(=O)N2CCC[C@@H]2C(=O)O)cc1	none (no result: S1P4 ag, S1P4 antagonist, Hsp70 activator, S1P3 antag)
NC(=O)c1ccccc1NC(=O)C(c1ccccc1)c1ccccc1	none (no result: S1P4 ag, S1P4 antagonist, Hsp70 activator, S1P3 antag)
COc1cc(NC(=O)CSc2nc(C)cs2)cc(OC)c1	HSF1 inhib -81
COc1cc(C(=O)OC2CC3CCC2(C)C3(C)C)ccc1OC(C)=O (stereo unspecified)	none
Cc1ccc(/C=C2\SC(=S)N(CCC(=O)NNS(=O)(=O)c3ccc(C)cc3)C2=O)cc1	HSF-1 act 64.1
Cc1cccc(C)c1Nc1nnc(SC(C)C(=O)Nc2c(C)n(C)n(-c3ccccc3)c2=O)s1 (stereo unspecified)	none
COCCSc1ccccc1C(=O)N1CCCC1	none
O=C(Cc1ccccc1[N+](=O)[O-])NCCCc1ccccc1	none (no result: S1P4 ag, S1P4 antagonist, Hsp70 activator, S1P3 antag)
CCn1cnc2cc(NCc3cccc(OC)c3O)ccc21	none
Cn1cc(Br)c(C(=O)Nc2sc3c(c2C#N)CCC3)n1	none (no result: Hsp70 activator)
CC(=O)Nc1cccc(NC(=O)CCN2C(=O)c3ccccc3S2(=O)=O)c1	none (no result: S1P4 ag, S1P4 antagonist, Hsp70 activator, S1P3 antag)
COc1cc2c(cc1OC)C(C)N(S(=O)(=O)c1ccc(C)cc1)CC2 (stereo unspecified)	HSF-1 act 60.4 (no result: S1P4 ag, S1P4 antagonist, Hsp70 activator, S1P3 antag)
CCOc1ccc(-c2nc(CSc3nnc(N)s3)cs2)cc1	HSF-1 act 62.4 (no result: S1P3 antag)
COc1ccc(C2=CSC3=NCCN23)cc1Br	none (no result: S1P4 ag, S1P4 antagonist, Hsp70 activator, S1P3 antag)
Cc1ccc(NC(=S)Nc2cccc3ccccc23)cc1F	HSF1 inhib -55 (no result: S1P4 ag, S1P4 antagonist, Hsp70 activator, S1P3 antag)
COCC(C)n1c(SCC(=O)c2cc(C)n(C)c2C)nc2ccccc2c1=O (stereo unspecified)	none
O=C1C2CCCCN2C(=O)N1CCCN1CCN(c2ccc(F)cc2)CC1 (stereo unspecified)	HSF-1 act 57 (no result: S1P4 ag, S1P4 antagonist, Hsp70 activator, S1P3 antag)
O=C1CC(N2C(=O)/C(=C/C=C/c3ccccc3)SC2=S)C(=O)N1c1ccccc1 (stereo unspecified)	HSF-1 act 83
Cc1ccc(S(=O)(=O)Oc2ccc(/C=N/N=C3/NC(=O)C(CC(=O)O)S3)cc2)cc1[N+](=O)[O-] (stereo unspecified)	none (no result: S1P4 ag, S1P4 antagonist, Hsp70 activator, S1P3 antag)
COc1ccc(NC(=O)CN(C)S(=O)(=O)c2ccc(Br)s2)cc1	none (no result: S1P4 ag, S1P4 antagonist, Hsp70 activator, S1P3 antag)
COCc1cc(=O)[nH]c(SCCS(=O)(=O)c2ccc(Cl)cc2Cl)n1	HSF-1 act 78.4 (no result: Hsp70 activator)
CCN(CC(=O)NCc1ccc(Cl)cc1)C(=O)CN1C(=O)NC(CC)(c2ccccc2)C1=O (stereo unspecified)	none (no result: S1P4 ag, S1P4 antagonist, Hsp70 activator, S1P3 antag)
COc1cc(/C=C(/C#N)C(=O)Nc2ccccc2)c(Br)cc1OCc1ccc(C(=O)O)cc1	none (no result: Hsp70 activator)
O=C(NCC1CCCO1)c1ccccc1OCc1ccc(Cl)cc1 (stereo unspecified)	none (no result: S1P4 ag, S1P4 antagonist, Hsp70 activator, S1P3 antag)
Cc1cc2c(=O)n(Cc3ccco3)c(SCC(=O)c3ccc(Cl)s3)nc2s1	HSF-1 act 77.6
C=CCn1c2ccccc2c2nnc(SCC(=O)O)nc21	HSF1 inhib -60.5 (no result: S1P4 ag, S1P4 antagonist, Hsp70 activator, S1P3 antag)
Cc1ccc(NC(=O)Cc2nnc(SCC(=O)NC3=NCCS3)n2C)cc1	none (no result: S1P4 ag, S1P4 antagonist, Hsp70 activator, S1P3 antag)
Cc1ccc(S(=O)(=O)N2CCC(C(=O)N/N=C/c3ccncc3)CC2)cc1	none
CC(=O)c1ccc(NC(=S)Nc2cccc3ccccc23)cc1	HSF1 inhib -67 (no result: S1P4 ag, S1P4 antagonist, Hsp70 activator, S1P3 antag)
